Data: PubChem BioAssay (NCATS)
Results filed as inconclusive are left out. Unmarked numbers belong to inactive results. Active and inactive are the calls of the source. Calls follow the shape of the full dose curve; tested in HEK293 reporter line.

experiment: qHTS for Inhibitors of the Functional Ribonucleoprotein Complex (vRNP) of Lassa (LASV) Arenavirus: Viability assay - alamar blue signal for LASV Primary Screen (AID 1347083); conditions: cell viability, alamar blue fluorescence (LASV minigenome counter-screen); series mostly up to 57.5 µM; activity change, negative = reduced viability: at the top concentration
% is scaled to controls: 0 for no effect and ±100 for the full control effect; potency is read from the fitted curve at half-maximal effect.
Also: nearly all actives have a fitted effect of over 80% in size.

Row | SMILES | activity change, negative = reduced viability | Potency
1 | CC(=O)[C@H]1CC[C@H]2[C@@H]3CCC4=CC(=O)CC[C@]4(C)[C@H]3CC[C@]12C | 1.2% | –
2 | O=C1CCCC(=O)C1C(=O)c1ccc(C(F)(F)F)cc1[N+](=O)[O-] | -11.3% | –
3 | Cc1ccc(NC(=O)C2(c3ccc4c(c3)OC(F)(F)O4)CC2)nc1-c1cccc(C(=O)O)c1 | – | 43.2 nM (active)
4 | O=C1c2c(O)cccc2[C@@H]([C@@H]2O[C@H](CO)[C@@H](O)[C@H](O)[C@H]2O)c2cc(CO)cc(O)c21 | 9.29% | –
5 | CN1C2CCC1CC(OC(=O)C1CCC(C(=O)OC3CC4CCC(C3)N4C)(c3ccccc3)c3ccccc31)C2 (stereo not given) | -9.73% | –
6 | Cc1c(-c2ccc(O)cc2)n(Cc2ccc(OCCN3CCCCCC3)cc2)c2ccc(O)cc12 | – | inactive
7 | Clc1ccc2c(c1)N=C(N1CCNCC1)c1ccccc1N2 | -18.7% | –
8 | N[C@@H](CC(=O)N1CCn2c(nnc2C(F)(F)F)C1)Cc1cc(F)c(F)cc1F | -7.98% | –
9 | C=C1C(=O)[C@@]23C(CC[C@@H]1[C@H]2O)[C@@]12CO[C@]3(O)[C@@H](O)[C@@H]1C(C)(C)CC[C@@H]2O (stereo not given in full) | – | 6850 nM (active)
10 | CCCNS(=O)(=O)Nc1ncnc(OCCOc2ncc(Br)cn2)c1-c1ccc(Br)cc1 | -3.78% | –
11 | Cc1ccccc1O | 2.2% | –
12 | COc1ccc(-n2nc(C(N)=O)c3c2C(=O)N(c2ccc(N4CCCCC4=O)cc2)CC3)cc1 | -0.573% | –
13 | CC(O)[C@H]1CC[C@H]2[C@@H]3CC[C@@H]4C[C@@H](O)CC[C@]4(C)[C@H]3CC[C@]12C (stereo not given in full) | 12.5% | –
14 | CC(C)C(=O)Oc1ccc(CO)cc1[C@H](CCN(C(C)C)C(C)C)c1ccccc1 | -5.46% | –
15 | C[C@H]1COc2c(N3CCN(C)CC3)c(F)cc3c(=O)c(C(=O)O)cn1c23 | 11.8% | –
16 | O=S(=O)(c1cccc2c(Cl)cccc12)N1CCCNCC1 | 12.5% | –
17 | COc1ccc(CCN(C)CCCC(C#N)(c2ccc(OC)c(OC)c2)C(C)C)cc1OC (stereo not given) | – | inactive
18 | CN(C/C=C/c1ccccc1)Cc1cccc2ccccc12 | 0.259% | –
19 | OCCCNc1cc(-c2ccnc(Nc3cccc(Cl)c3)n2)ccn1 | – | 193 nM (active)
20 | Cc1ccc(C(=O)Nc2cccc(C(F)(F)F)c2)cc1Nc1nc(-c2cccnc2)nc2c1cnn2C | -34.7% | –

Row | SMILES | activity change, negative = reduced viability | Potency
21 | O=S(=O)(c1cccc2c(I)cccc12)N1CCCNCC1 | 1.94% | –
22 | C[N+]1(CCCCC[N+]2(C)CCCC2)CCCC1 | 22.4% | –
23 | O=C(O)c1nc(=O)[nH]c(=O)[nH]1 | -21.3% [at 24.7 µM] | –
24 | CCc1cc2c(cc1N1CCC(N3CCOCC3)CC1)C(C)(C)c1[nH]c3cc(C#N)ccc3c1C2=O | -38.2% | –
25 | N#CC(c1ccc(Cl)cc1)c1c(Cl)cc(-n2ncc(=O)[nH]c2=O)cc1Cl (stereo not given) | -10% | –
26 | NC(N)=NCc1cccc(I)c1 | 2.1% | –
27 | CO[C@H]1[C@@H](O)[C@H](N)[C@@H](O[C@H]2O[C@H]([C@H](C)N)CC[C@H]2N)[C@H](O)[C@@H]1N(C)C(=O)CN | 11.1% | –
28 | O=C(O)/C=C/c1ccccc1 | -2.31% [at 115 µM] | –
29 | CC(=O)O[C@H]1Cc2ccccc2N(C(N)=O)c2ccccc21 | 0.253% | –
30 | CCCOc1ccc2[nH]cc(C3=CCNCC3)c2n1 | 1.26% | –
31 | CC(C)COC(=O)OCN1C(=O)CN(CCN2CC(=O)N(COC(=O)OCC(C)C)C(=O)C2)CC1=O | 3.32% | –
32 | CN(C)CCC(c1ccc(Br)cc1)c1ccccn1 (stereo not given) | 2.64% | –
33 | COc1ccc(/C=C/C(=O)Nc2ccccc2C(=O)O)cc1OC | -16.9% | –
34 | CC(C)(O)C1OC2CCC3(C)C(O)(CCC4Cc5c([nH]c6ccccc56)C43C)C2=CC1=O (stereo not given) | -26.8% | –
35 | CCc1nc(-c2cccc(C)c2)c(-c2ccnc(NC(=O)c3ccccc3)c2)s1 | -23.6% | –
36 | CN(C)CCCN1c2ccccc2CCc2ccccc21 | – | inactive
37 | CCC(=O)NCC[C@@H]1CCc2ccc3c(c21)CCO3 | -31.4% | –
38 | OC[C@@H]1[C@@H](O)[C@H](O)[C@H]2[C@@H](O)CCN21 | 10.4% | –
39 | CC1(C)CCC(CN2CCN(c3ccc(C(=O)NS(=O)(=O)c4ccc(NCC5CCOCC5)c([N+](=O)[O-])c4)c(Oc4cnc5[nH]ccc5c4)c3)CC2)=C(c2ccc(Cl)cc2)C1 | -4.27% | –
40 | O=[N+]([O-])c1c(Cl)cccc1-c1c[nH]cc1Cl | 16.9% | –

experiment: qHTS for Inhibitors of the Functional Ribonucleoprotein Complex (vRNP) of Lymphocytic Choriomeningitis Arenaviruses (LCMV): Viability assay - alamar blue signal for LCMV Primary Screen (AID 1347085); conditions: alamar blue viability counter-screen, LCMV vRNP screen cells; series mostly up to 57.5 µM; activity change, negative = lower viability: at the top concentration

Row | SMILES | Potency | activity change, negative = lower viability
41 | CC(=O)[C@H]1CC[C@H]2[C@@H]3CCC4=CC(=O)CC[C@]4(C)[C@H]3CC[C@]12C | inactive | –
42 | O=C1CCCC(=O)C1C(=O)c1ccc(C(F)(F)F)cc1[N+](=O)[O-] | – | -3.87%
43 | Cc1ccc(NC(=O)C2(c3ccc4c(c3)OC(F)(F)O4)CC2)nc1-c1cccc(C(=O)O)c1 | 68.5 nM (active) | –
44 | O=C1c2c(O)cccc2[C@@H]([C@@H]2O[C@H](CO)[C@@H](O)[C@H](O)[C@H]2O)c2cc(CO)cc(O)c21 | – | -1.36%
45 | CN1C2CCC1CC(OC(=O)C1CCC(C(=O)OC3CC4CCC(C3)N4C)(c3ccccc3)c3ccccc31)C2 (stereo not given) | – | -12.4%
46 | Cc1c(-c2ccc(O)cc2)n(Cc2ccc(OCCN3CCCCCC3)cc2)c2ccc(O)cc12 | – | -7.65%
47 | Clc1ccc2c(c1)N=C(N1CCNCC1)c1ccccc1N2 | – | -17.5%
48 | N[C@@H](CC(=O)N1CCn2c(nnc2C(F)(F)F)C1)Cc1cc(F)c(F)cc1F | – | -1.77%
49 | C=C1C(=O)[C@@]23C(CC[C@@H]1[C@H]2O)[C@@]12CO[C@]3(O)[C@@H](O)[C@@H]1C(C)(C)CC[C@@H]2O (stereo not given in full) | 2170 nM (active) | –
50 | CCCNS(=O)(=O)Nc1ncnc(OCCOc2ncc(Br)cn2)c1-c1ccc(Br)cc1 | – | -2.83%
51 | Cc1ccccc1O | – | 16%
52 | COc1ccc(-n2nc(C(N)=O)c3c2C(=O)N(c2ccc(N4CCCCC4=O)cc2)CC3)cc1 | – | 4.48%
53 | CC(O)[C@H]1CC[C@H]2[C@@H]3CC[C@@H]4C[C@@H](O)CC[C@]4(C)[C@H]3CC[C@]12C (stereo not given in full) | – | 20.9%
54 | CC(C)C(=O)Oc1ccc(CO)cc1[C@H](CCN(C(C)C)C(C)C)c1ccccc1 | – | -2.41%
55 | C[C@H]1COc2c(N3CCN(C)CC3)c(F)cc3c(=O)c(C(=O)O)cn1c23 | – | 17.4%
56 | O=S(=O)(c1cccc2c(Cl)cccc12)N1CCCNCC1 | – | 17.6%
57 | COc1ccc(CCN(C)CCCC(C#N)(c2ccc(OC)c(OC)c2)C(C)C)cc1OC (stereo not given) | inactive | –
58 | CN(C/C=C/c1ccccc1)Cc1cccc2ccccc12 | – | 3.75%
59 | OCCCNc1cc(-c2ccnc(Nc3cccc(Cl)c3)n2)ccn1 | 769 nM (active) | –
60 | Cc1ccc(C(=O)Nc2cccc(C(F)(F)F)c2)cc1Nc1nc(-c2cccnc2)nc2c1cnn2C | – | 11.2%

Row | SMILES | Potency | activity change, negative = lower viability
61 | O=S(=O)(c1cccc2c(I)cccc12)N1CCCNCC1 | – | 4.38%
62 | C[N+]1(CCCCC[N+]2(C)CCCC2)CCCC1 | – | 9.88%
63 | O=C(O)c1nc(=O)[nH]c(=O)[nH]1 | – | 13.2% [at 24.7 µM]
64 | CCc1cc2c(cc1N1CCC(N3CCOCC3)CC1)C(C)(C)c1[nH]c3cc(C#N)ccc3c1C2=O | – | -32.2%
65 | N#CC(c1ccc(Cl)cc1)c1c(Cl)cc(-n2ncc(=O)[nH]c2=O)cc1Cl (stereo not given) | – | -3.24%
66 | NC(N)=NCc1cccc(I)c1 | – | 7.52%
67 | CO[C@H]1[C@@H](O)[C@H](N)[C@@H](O[C@H]2O[C@H]([C@H](C)N)CC[C@H]2N)[C@H](O)[C@@H]1N(C)C(=O)CN | – | 5.14%
68 | O=C(O)/C=C/c1ccccc1 | – | 5.04% [at 115 µM]
69 | CC(=O)O[C@H]1Cc2ccccc2N(C(N)=O)c2ccccc21 | – | 2.41%
70 | CCCOc1ccc2[nH]cc(C3=CCNCC3)c2n1 | – | 10.7%
71 | CC(C)COC(=O)OCN1C(=O)CN(CCN2CC(=O)N(COC(=O)OCC(C)C)C(=O)C2)CC1=O | – | 7.49%
72 | CN(C)CCC(c1ccc(Br)cc1)c1ccccn1 (stereo not given) | – | 4.74%
73 | COc1ccc(/C=C/C(=O)Nc2ccccc2C(=O)O)cc1OC | – | -21.4%
74 | CC(C)(O)C1OC2CCC3(C)C(O)(CCC4Cc5c([nH]c6ccccc56)C43C)C2=CC1=O (stereo not given) | – | -54.5%
75 | CCc1nc(-c2cccc(C)c2)c(-c2ccnc(NC(=O)c3ccccc3)c2)s1 | – | 28.6%
76 | CN(C)CCCN1c2ccccc2CCc2ccccc21 | inactive | –
77 | CCC(=O)NCC[C@@H]1CCc2ccc3c(c21)CCO3 | – | -11.8%
78 | OC[C@@H]1[C@@H](O)[C@H](O)[C@H]2[C@@H](O)CCN21 | – | -7.81%
79 | CC1(C)CCC(CN2CCN(c3ccc(C(=O)NS(=O)(=O)c4ccc(NCC5CCOCC5)c([N+](=O)[O-])c4)c(Oc4cnc5[nH]ccc5c4)c3)CC2)=C(c2ccc(Cl)cc2)C1 | – | -26.5%
80 | O=[N+]([O-])c1c(Cl)cccc1-c1c[nH]cc1Cl | – | -26%
